High-throughput results as filed in PubChem BioAssay.
ELG1 genotoxic: qHTS screen for small molecules that induce genotoxicity in human embryonic kidney (HEK293T) cells expressing luciferase-tagged ELG1; HEK293T ELG1-luciferase reporter, luminescence, 16 h; Potency, µM (titrated, usually from 46 µM), inactives show at the top dose activity change, positive = activation, actives largely listed as activators; actives 1.3% (n = 330,000); further: % of control where 0% means no effect; nearly all actives have a fitted effect of over 60% in size
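16 hr compound incubation (37 °C, 5% CO2) of HEK293T cells carrying luciferase-tagged ELG1; luciferase then measured by ONE-Glo luminescence after 30 min at RT.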
Rab9 prom act: qHTS Assay for Rab9 Promoter Activators; Huh7 Rab9 promoter-luciferase reporter, luminescence, 24 h; Potency, µM (titrated, usually from 9.22 µM), without a hit: at the top dose activation, negative = inhibition, actives largely listed as activators; actives 2.8% (n = 320,000); AID 485297, 2010; further: % of control where 0% means no effect; nearly all actives have a fitted effect of over 60% in size
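Promoter activation is measured as luciferase luminescence in Huh7 cells stably transfected with a Rab9 promoter–luciferase construct, following 24 h compound exposure at 37 °C and 10 min reagent incubation at ambient temperature.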
NPC1 promoter act: qHTS Assay for NPC1 Promoter Activators | Huh7 NPC1 promoter luciferase reporter, 24 h | Potency, µM (doses to about 9.22 µM), without a hit: at the highest dose activation, actives largely listed as activators | actives 2.4% (n = 320,000); further: % of control where 0% means no effect; nearly all actives have a fitted effect of over 60% in size
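Readout is luciferase luminescence, reflecting NPC1 promoter activation in stably transfected Huh7 cells after 24 h compound exposure at 37 °C in reduced-serum medium with 10% FBS.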
SMN2 splice up: qHTS Assay for Enhancers of SMN2 Splice Variant Expression | HEK293 SMN2-luciferase splicing reporter, luminescence, 30-36 h | Potency, µM (top dose mostly 46.1 µM), inactives show top-dose activity change, positive = activation, hits mostly activators | actives 2.8% (n = 210,000); further: % of control where 0% means no effect; nearly all actives have a fitted effect of over 55% in size
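HEK293 cells carry an SMN2 […]–luciferase reporter in which exon 7 inclusion puts luciferase in frame. Cells were plated 10-12 h before compound addition, then incubated 30-36 h at 37C. ONE-Glo luminescence was read; sodium butyrate at 4.5 mM final served as control.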
Luc counter: Counterscreen for Luciferase (Kinase-Glo TM) Inhibition; Kinase-Glo luciferase, ATP luminescence, 8 min; actives 0.28% (n = 200,000); Potency, µM (doses to about 38.3 µM), for the others: at the highest dose activity change, negative = inhibition, usual class: inhibitors; AID 1379, 2008; further: on the % scale 0 is the no-effect control and ±100 the full control effect; nearly all actives have a fitted effect of over 60% in size
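Recombinant Kinase-Glo luciferase, 10 uM ATP (linear range), luciferin; imidazole pH 7.2 / KCl / MgCl2 / Tween / BSA buffer; 8 min RT; luminescence.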
FLuc modulator: qHTS profiling assay for firefly luciferase inhibitor/activator using purifed enzyme and Km concentrations of substrates (counterscreen for miR-21 project); purified FLuc, Km substrates, luminescence inhibition; Potency, µM (doses to about 57.5 µM), for inactives: at the highest dose activity change, negative = inhibition, most hits filed as inhibitors; actives 6.9% (n = 360,000); AID 588342, 2011;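 further: plate controls were vehicle for no effect and reference inhibitor for full effect; nearly all actives have a fitted effect of over 55% in size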
Target sequence (P08659 whole entry, looked up): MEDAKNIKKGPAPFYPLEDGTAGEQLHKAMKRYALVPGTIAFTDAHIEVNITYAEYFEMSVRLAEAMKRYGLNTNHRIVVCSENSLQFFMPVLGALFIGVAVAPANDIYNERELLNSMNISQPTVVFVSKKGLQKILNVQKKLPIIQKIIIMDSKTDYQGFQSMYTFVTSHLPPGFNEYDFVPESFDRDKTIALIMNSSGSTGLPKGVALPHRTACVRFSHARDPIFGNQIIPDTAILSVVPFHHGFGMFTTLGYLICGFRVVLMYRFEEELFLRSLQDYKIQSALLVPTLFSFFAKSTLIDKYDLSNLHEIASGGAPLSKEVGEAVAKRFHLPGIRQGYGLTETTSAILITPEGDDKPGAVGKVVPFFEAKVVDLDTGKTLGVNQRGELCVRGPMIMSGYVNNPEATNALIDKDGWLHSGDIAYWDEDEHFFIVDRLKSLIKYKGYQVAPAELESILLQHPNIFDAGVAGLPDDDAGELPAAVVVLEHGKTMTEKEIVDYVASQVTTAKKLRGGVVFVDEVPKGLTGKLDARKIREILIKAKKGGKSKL
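Biochemical qHTS of compounds, final roughly 60 µM downward over six points, against 10 nM purified firefly luciferase using Km concentrations of substrates (10 uM D-luciferin, 10 uM ATP) in Tris acetate pH 7.5 buffer; luminescence output.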
Numbers without * were called inactive; ? = inconclusive; . = no result shown; [ ] = dose if it differs, or a comment. A selection: hits, their analogues and other compounds. The true share with any hit is near 7.5%. The call rests on the fitted dose curve; in most records, active means well fitted curve in the direction sought with a large enough effect; inconclusive means small, poorly fitted or top-dose-only effect, or another doubt; inactive means no such curve, though single readings can be large; an effect the other way counts as inactive or inconclusive. Potency means the concentration at half of the fitted maximal effect.

SMILES | ELG1 genotoxic | Rab9 prom act | NPC1 promoter act | SMN2 splice up | Luc counter | FLuc modulator
CCSc1nnc(NC(=O)c2ccco2)s1 | ? | ? | 25% | 11µM* | -9% | ?
CC1=C(C(=O)NCc2ccccc2C)C2(CCCCCC2)OC1=O | . | . | . | . | . | -9%
Cc1ccc(-c2csc(NC(=O)c3ccno3)n2)cc1 | ? | 28% | 25% | -20% | 4% | 21µM*
CC(C)c1ccc(/C=N/Nc2ccc(C(=O)O)cc2)cc1 | ? | -23% | -23% | -71% | 0% | 0.19µM*
Cc1c(CC(=O)O)c(=O)oc2cc(OCc3ccc(F)cc3F)ccc12 | 3% | -2% | 1% | . | . | 17µM*
COc1ccc(-c2nc(CCNC(=O)c3cccs3)cs2)cc1 | ? | -5% | 1% | -71% | -1% | 27µM*
O=C(N/N=C/c1cccc(Br)c1)c1ccc(Cn2cc(Br)cn2)o1 | 2% | -3% | 2% | -16% | -1% | 13µM*
Cc1ccc(Cl)cc1NC(=O)Cn1nc2c(cc1=O)CC(C)CC2 (stereo not given) | . | . | . | . | . | -2%
Cn1c(N)c(C(=O)COC(=O)COc2ccc(Cl)cc2Cl)c(=O)n(C)c1=O | 2% | . | . | . | . | .
CCOc1ccccc1-c1cc(C(=O)N/N=C/c2ccc3c(c2)OCO3)c2ccccc2n1 | 2% | 2% | 1% | 29% | -3% | -16%
CN(C(=O)c1cccnc1)c1nnc(-c2ccccn2)s1 | ? | ? | ? | . | -2% | 19µM*
c1ccc(Cc2nc3ccccc3o2)cc1 | 15% | 7% | 1% | -3% | -9% | 19µM*
Cc1cc(C(=O)COc2ccccc2Cl)c(C)n1-c1ccc2c(c1)OCO2 | ? | 25% | 19% | ? | -2% | 21µM*
COc1ccc(Cl)cc1Nc1cc(C)nc2nc(-c3ccccc3C)nn12 | . | . | . | -8% | . | -3%
O=C(COC(=O)c1ccccc1F)NC1CC1 | 2% | -3% | -3% | . | . | -15%
CCc1ccc(OCC(=O)O/N=C(\N)c2ccccn2)cc1 | 7.3µM* | 3.2µM* | 3.2µM* | . | . | 9.5µM*
O=C(O)c1ccccc1NS(=O)(=O)c1ccc(F)c(Cl)c1 | . | . | . | . | -4% | .
O=C(N/N=C/c1ccc(-c2ccccc2Cl)o1)c1ccccc1 | 18% | 16% | 0% | ? | 1% | 13µM*
O=C(/C=C/c1cccs1)Nc1nccs1 | 18µM* | 2.2µM* | 1.8µM* | 13µM* | -14% | ?
Oc1ccc(Cl)cc1CNc1cnc2ccccc2c1 | 4% | 4% | -4% | . | . | -13%
CCOc1cc(N2CCOCC2)c(OCC)cc1NC(=O)COC(=O)CCOc1cc(C)ccc1C | 2% | 0% | -5% | . | . | 2%
CCOC(=O)CNC(=O)CSc1nc(-c2ccc(OC)cc2)ns1 | 0% | 17% | 5% | 6% | 0% | 12µM*
Cc1ccc(O)c(N=Cc2cc(Cc3ccccc3)cc([N+](=O)[O-])c2O)c1 | -7% | -2% | -4% | 1% | -1% | ?
O=C(c1ccc2c3n(nc2c1)-c1ccccc1CO3)N1CCCCC1 | ? | 0.89µM* | 0.79µM* | . | . | 3.4µM*
O=C(NCc1ccccc1)C1CCCC1 | -3% | 1% | 5% | . | . | -6%
SMILES | ELG1 genotoxic | Rab9 prom act | NPC1 promoter act | SMN2 splice up | Luc counter | FLuc modulator
O=C(/C=C/c1ccco1)Nc1cccc(S(=O)(=O)N2CCOCC2)c1 | 1% | ? | 12% | 16% | 0% | 17µM*
Clc1ccc(-c2nnc(SCc3ccon3)o2)c(Cl)c1 | 1.2µM* | 0.5µM* | 0.35µM* | 2.8µM* | -4% | 1.2µM*
CC(C)Oc1ccc(CNC(=O)c2ccc(CS(=O)Cc3ccccc3Cl)o2)cc1 (stereo not given) | . | . | . | . | . | -18%
O=C(NCCCN1CCOCC1)C(c1ccccc1)c1ccccc1 | -5% | 7% | 1% | . | . | -2%
O=C(Nc1ncc(Cl)cc1Cl)c1c(F)cccc1Cl | -5% | 18% | -7% | 5% | -2% | -1%
O=C(NCCCn1ccnc1)c1ccc(COc2ccccc2)o1 | 13% | -4% | -5% | . | . | -1%
CCOc1cccc(C(=O)Nc2ccc(N3CCCC3)cc2)c1 | 18% | ? | ? | . | . | 6µM*
Cc1cc(C(=O)N/N=C/C=C/c2ccc3c(c2)OCO3)n[nH]1 | 5% | 6% | 1% | -13% | -5% | 15µM*
COc1ccc(N2CCN(C(=O)C3CCN(C(=O)c4cccc(Cl)c4)CC3)CC2)cc1 | -9% | -2% | -1% | . | . | -1%
COc1ccccc1N1CCN(C(=O)c2nn(-c3ccc(C)cc3)c(=O)n(C)c2=O)CC1 | . | . | . | . | . | 4%
Cc1cccc2nc(-c3cccc(NC(=O)c4ccc(Cl)cc4)c3)cn12 | -7% | -1% | -2% | -12% | -4% | 6µM*
COc1cc(SC)ccc1C(=O)Nc1ccc(S(=O)(=O)N2CCCC2)cc1 | 18% | -4% | 0% | -20% | -5% | -7%
O=C(NCCCN1CCOCC1)c1sc2cc(F)ccc2c1Cl | 15% | ? | 9% | 13% | -1% | ?
CCC(=O)Nc1cc2nn(-c3ccc(C)cc3)nc2cc1C | ? | ? | ? | -56% | -2% | 0.11µM*
CCCCC1CCC(C(=O)N(CCCC)c2c(N)n(CCCC)c(=O)[nH]c2=O)CC1 (stereo not given) | -1% | -7% | -5% | . | . | 7%
CCC(Sc1nnc2c3ccccc3n(C)c2n1)C(=O)Nc1nnc(C(C)C)s1 (stereo not given) | . | . | . | 4% | . | ?
O=C(Nc1ccc(F)cc1)Nc1ccc2snnc2c1 | . | . | . | 8% | . | 24µM*
S=C(Nc1ccccc1Cl)NC1CC2CCCC(C1)N2C1CC1 (stereo not given) | -2% | -1% | -2% | -5% | -2% | 0%
CCc1ccc(NC(=O)c2ccc3c(c2)nnn3CC)cc1 | . | . | . | . | . | -19%
O=[N+]([O-])c1ccc(N2CCN(c3cccc(Cl)c3)CC2)cn1 | 5% | -4% | 2% | . | . | -12%
O=C(Nc1cccnc1)c1cc(-c2cc(Cl)ccc2O)n[nH]1 | 17% | ? | 2.8µM* | . | . | 2.4µM*
COC(=O)C1CCN(C(=O)/C=C/c2ccc(OC)cc2)CC1 | 2.3µM* | 1.1µM* | 0.28µM* | . | 0% | 21µM*
O=C(Nc1ccc2[nH]c(=O)c(=O)[nH]c2c1)c1cccc(F)c1 | . | . | . | ? | . | 1%
CC(C)(C)C(=O)Cn1ncc(Br)c(Br)c1=O | -26% | -49% | -42% | -99% | 4% | -2%
CCCCC(=O)N1CCN(c2nc3ccc(Cl)cc3s2)CC1 | ? | 29% | ? | . | . | 11µM*
O=Nc1ccc2oc(=O)ccc2c1 | . | 17%[46.1 µM] | 4%[46.1 µM] | -5% | -5% | .
